From PubChem BioAssay (NCATS) come the findings set out here.

In assay [1] the target is Calcium and integrin-binding protein 1 (Homo sapiens) (UniProt Q99828). The assay can be described thus: Validation qHTS for Identification of Calcium Integrin Binding protein 1 (CIB1) Competitor (AID 1508618). The conditions noted are these: CIB1-GST / FITC-alphaIIb peptide fluorescence polarization; series mostly up to 114 µM. In a few lines:
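CIB1-GST (1 uM final) incubated 15 min at room temperature with compounds (up to 114 uM), then FITC-labelled alphaIIb peptide (100 nM) added. FP read (Ex 480/Em 540) after 15 min, pH 7.4 buffer containing 5 mM CaCl2.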
For orientation: In qHTS, concentration-response curves come from the screen itself.

Assay [2] shares this target. Put plainly: Primary qHTS for Identification of Calcium Integrin Binding Protein 1 (CIB1) Competitor (AID 1508620).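 Also: GST tagged CIB1 binding a fluorescein labelled alphaIIb integrin peptide tracer; top concentration of the series differs between compounds.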 The conditions noted are these: CIB1-GST / FITC-alphaIIb peptide fluorescence polarization; series mostly up to 114 µM. In a few lines: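 Fluorescence polarization competition: CIB1-GST (1 uM final) preincubated with compound 15 min at room temperature, then FITC-labeled alphaIIb peptide (100 nM final) added for another 15 min. Polarization read at Ex 480/Em 540.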

Assay [3] in a line: Primary qHTS for small molecule stabilizers of the endoplasmic reticulum resident proteome: Secreted ER Calcium Modulated Protein (SERCaMP) assay (AID 1508630). The conditions noted are these: SH-SY5Y GLuc-SERCaMP (Gaussia luciferase released on ER calcium loss) secretion, thapsigargin, luminescence; series mostly up to 38.4 µM. In a few lines:
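The SH-SY5Y reporter protocol was run at 3 concentrations up to 38.3 uM (primary) or 11 concentrations (follow-up): 16 h compound, 100 nM thapsigargin for 4 h, then extracellular luciferase luminescence.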

In assay [4] the target is Cytochrome P450 2D6 (Homo sapiens) (UniProt P10635). Put plainly: Cytochrome P450 family 2 subfamily D member 6 (CYP2D6) small molecule antagonists: luciferase biochemical (cell-free) qHTS assay (AID 1645840; active = well fitted curve in the direction sought with a large enough effect in the repeat runs; an effect the other way counts as inactive or inconclusive; also: nearly all actives have a fitted effect of over 55% in size; also: potency is read from the fitted curve at half-maximal effect). The conditions noted are these: P450-Glo CYP2D6 enzyme, luciferin luminescence, 1 h; series mostly up to 57.4 µM. In a few lines: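 P450-Glo CYP2D6 system: proluciferin substrate converted by enzyme to luciferin, read by luminescence proportional to activity. Enzyme-substrate mix with compound 10 min at room temperature, then NADPH regeneration 1 h before detection reagent.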
Cytochrome P450 2D6 (Homo sapiens), sequence (P10635 whole entry, looked up): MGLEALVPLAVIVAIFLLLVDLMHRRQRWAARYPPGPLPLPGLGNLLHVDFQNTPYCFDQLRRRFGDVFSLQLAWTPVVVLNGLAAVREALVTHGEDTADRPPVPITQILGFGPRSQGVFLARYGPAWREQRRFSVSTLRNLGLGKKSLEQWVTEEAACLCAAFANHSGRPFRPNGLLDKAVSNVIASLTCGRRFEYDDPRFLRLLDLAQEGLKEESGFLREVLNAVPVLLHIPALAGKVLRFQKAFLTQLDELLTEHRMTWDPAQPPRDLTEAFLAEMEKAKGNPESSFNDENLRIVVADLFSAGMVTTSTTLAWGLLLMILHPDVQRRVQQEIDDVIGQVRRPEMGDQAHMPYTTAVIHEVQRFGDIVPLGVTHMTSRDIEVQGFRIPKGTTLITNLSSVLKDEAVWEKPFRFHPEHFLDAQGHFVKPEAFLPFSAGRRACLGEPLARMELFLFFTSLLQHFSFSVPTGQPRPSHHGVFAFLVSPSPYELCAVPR

The next assay concerns the target Papain (Carica papaya) (UniProt P00784). The assay can be described thus: Primary qHTS assay for inhibitors of the protease papain (AID 1645873).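 Also: papain turnover of Z-FR-AMC read as the AMC fluorescence gain over 10 min.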 Also: potency is read from the fitted curve at half-maximal effect. The conditions noted are these: papain Z-FR-AMC cleavage, AMC fluorescence; series mostly up to 49.8 µM.
The nature of assay [5]: Primary qHTS for inhibitors of nuclear receptor binding SET domain protein 2 (NSD2) in an isogenic RCH-ACV NSD2 p.E1099K mutant (9B) (AID 1645876). Also: nearly all actives have a fitted effect of over 70% in size. Also: potency is read from the fitted curve at half-maximal effect. The conditions noted are these: RCH-ACV NSD2 E1099K (9B) viability, CellTiter-Glo, 72 h; series mostly up to 44.9 µM.
The nature of assay [6]: Primary qHTS for inhibitors of nuclear receptor binding SET domain protein 2 (NSD2) in an RCH-ACV wild type WT cells (2C) (AID 1645877). Also: nearly all actives have a fitted effect of over 70% in size. Also: potency is read from the fitted curve at half-maximal effect. The conditions noted are these: RCH-ACV (leukaemia line) NSD2 WT (2C) viability, CellTiter-Glo, 72 h; series mostly up to 44.9 µM.
The target in assay [7] is Rap guanine nucleotide exchange factor 3 (Homo sapiens) (UniProt O95398). Put plainly: Confirmatory qHTS for agonist of cAMP-regulated guanine nucleotide exchange factor 3 (EPAC1) (AID 1645881).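 Also: EPAC1 catalysed release of BODIPY-GDP from Rap1B seen as fluorescence loss; nearly all actives have a fitted effect of over 75% in size.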 The conditions noted are these: EPAC1 Rap1B BODIPY-GDP exchange fluorescence; series mostly up to 154 µM.
Rap guanine nucleotide exchange factor 3 (Homo sapiens), sequence (O95398 whole entry, looked up): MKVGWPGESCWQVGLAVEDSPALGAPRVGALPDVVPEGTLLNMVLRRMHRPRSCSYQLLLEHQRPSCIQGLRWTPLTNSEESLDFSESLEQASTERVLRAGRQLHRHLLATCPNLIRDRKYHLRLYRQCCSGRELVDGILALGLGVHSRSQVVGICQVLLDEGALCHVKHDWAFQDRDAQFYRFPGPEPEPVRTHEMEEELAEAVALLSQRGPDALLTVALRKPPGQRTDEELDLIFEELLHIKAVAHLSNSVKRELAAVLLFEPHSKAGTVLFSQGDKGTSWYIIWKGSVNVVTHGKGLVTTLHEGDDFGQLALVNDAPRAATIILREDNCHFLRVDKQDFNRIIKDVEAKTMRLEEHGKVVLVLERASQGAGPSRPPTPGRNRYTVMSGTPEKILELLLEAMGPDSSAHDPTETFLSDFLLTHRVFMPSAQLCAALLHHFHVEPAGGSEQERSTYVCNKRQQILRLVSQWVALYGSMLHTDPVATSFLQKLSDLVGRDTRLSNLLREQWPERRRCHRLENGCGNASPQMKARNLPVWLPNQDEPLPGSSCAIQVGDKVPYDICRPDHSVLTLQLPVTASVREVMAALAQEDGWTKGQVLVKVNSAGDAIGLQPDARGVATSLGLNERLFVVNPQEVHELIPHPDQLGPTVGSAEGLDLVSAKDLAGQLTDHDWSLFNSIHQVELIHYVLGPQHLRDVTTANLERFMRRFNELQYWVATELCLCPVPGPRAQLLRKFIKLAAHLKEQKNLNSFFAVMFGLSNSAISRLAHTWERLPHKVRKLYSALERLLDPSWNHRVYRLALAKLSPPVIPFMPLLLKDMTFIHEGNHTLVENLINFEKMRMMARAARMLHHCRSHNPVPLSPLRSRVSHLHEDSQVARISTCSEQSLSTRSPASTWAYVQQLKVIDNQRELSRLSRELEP
The target of assay [8] is Rap guanine nucleotide exchange factor 4 (Homo sapiens) (UniProt Q8WZA2). Put plainly: Confirmatory qHTS for agonist of cAMP-regulated guanine nucleotide exchange factor 4 (EPAC2) (AID 1645884).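 Also: nucleotide exchange releases bodipy-GDP from Rap1 and this lowers its fluorescence; nearly all actives have a fitted effect of over 65% in size.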 The conditions noted are these: EPAC2 GEF activity, Rap1B-BODIPY-GDP fluorescence; series mostly up to 154 µM.
Rap guanine nucleotide exchange factor 4 (Homo sapiens), sequence (Q8WZA2 whole entry, looked up): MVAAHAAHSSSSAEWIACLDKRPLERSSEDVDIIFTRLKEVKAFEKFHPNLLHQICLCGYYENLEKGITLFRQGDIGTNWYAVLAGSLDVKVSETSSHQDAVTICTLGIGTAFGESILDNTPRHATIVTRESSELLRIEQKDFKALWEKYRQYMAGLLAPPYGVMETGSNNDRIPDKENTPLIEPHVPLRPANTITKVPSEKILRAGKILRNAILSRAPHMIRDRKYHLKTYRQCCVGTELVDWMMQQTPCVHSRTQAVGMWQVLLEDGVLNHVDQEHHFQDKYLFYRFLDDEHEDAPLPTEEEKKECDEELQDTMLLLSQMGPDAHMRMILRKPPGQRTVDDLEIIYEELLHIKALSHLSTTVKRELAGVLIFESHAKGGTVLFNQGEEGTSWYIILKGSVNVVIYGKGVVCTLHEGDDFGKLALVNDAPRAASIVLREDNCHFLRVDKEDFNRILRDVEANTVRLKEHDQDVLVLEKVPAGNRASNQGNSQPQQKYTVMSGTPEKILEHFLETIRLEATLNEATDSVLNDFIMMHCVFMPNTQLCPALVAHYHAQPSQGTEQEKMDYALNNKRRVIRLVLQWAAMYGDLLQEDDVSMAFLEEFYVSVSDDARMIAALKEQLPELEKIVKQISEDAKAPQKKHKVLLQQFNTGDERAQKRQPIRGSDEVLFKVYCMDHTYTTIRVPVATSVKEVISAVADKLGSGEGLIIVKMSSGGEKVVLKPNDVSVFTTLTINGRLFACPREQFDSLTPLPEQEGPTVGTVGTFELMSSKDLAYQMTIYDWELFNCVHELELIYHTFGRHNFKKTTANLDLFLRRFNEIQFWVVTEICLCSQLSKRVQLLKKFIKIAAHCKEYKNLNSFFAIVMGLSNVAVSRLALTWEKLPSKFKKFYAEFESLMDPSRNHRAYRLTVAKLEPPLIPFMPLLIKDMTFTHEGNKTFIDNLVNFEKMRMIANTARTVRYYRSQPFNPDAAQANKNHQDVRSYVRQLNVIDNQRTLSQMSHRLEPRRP
Assay [9] shares this target. Put plainly: Confirmatory qHTS for antagonist of cAMP-regulated guanine nucleotide exchange factor 4 (EPAC2) (AID 1645885). Also: nearly all actives have a fitted effect of over 25% in size. The conditions noted are these: EPAC2 Rap1B-BODIPY-GDP exchange fluorescence, biochemical; series mostly up to 114 µM.
Assay [10] has as its target Rap guanine nucleotide exchange factor 3 (Homo sapiens) (UniProt O95398). The assay can be described thus: Counterscreen qHTS for antagonist of cAMP-regulated guanine nucleotide exchange factor 3 (EPAC1) (AID 1645888).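 Also: fluorescence loss as bound BODIPY-GDP is released from Rap1B.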 The conditions noted are these: Rap1B-BODIPY-GDP nucleotide exchange, fluorescence; series mostly up to 154 µM. The method, boiled down: (§1)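 Measured: fluorescence of BODIPY-GDP bound to Rap1B, which falls as exchange proceeds. Conditions include 50 uM competing GDP, 5 and 30 min reads, and a later cAMP challenge for antagonist detection.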

For assay [11] the target is unchanged. The assay can be described thus: Counterscreen qHTS for agonist of cAMP-regulated guanine nucleotide exchange factor 3 (EPAC1) (AID 1645889). Also: nearly all actives have a fitted effect of over 40% in size. The conditions noted are these: EPAC1 Rap1B-BODIPY-GDP exchange, fluorescence; series mostly up to 154 µM. The method, boiled down: as §1
Assay [12] has as its target Cytochrome P450 3A4 (Homo sapiens) (UniProt P08684). The assay can be described thus: Cytochrome P450 family 3 subfamily A member 4 (CYP3A4) small molecule antagonists: luciferase qHTS assay (AID 1645841; active = well fitted curve in the direction sought with a large enough effect in the repeat runs; an effect the other way counts as inactive or inconclusive; also: nearly all actives have a fitted effect of over 45% in size). The conditions noted are these: P450-Glo CYP3A4 enzyme assay, luciferin luminescence; series mostly up to 57.4 µM. In a few lines: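 P450-Glo CYP3A4 enzyme with proluciferin substrate was preincubated with DMSO-dissolved compounds for 10 min at room temperature. NADPH regeneration solution started a 1 h reaction. Detection reagent stopped it, and luminescence was read after 20 min.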

Assay [13] addresses Cytochrome P450 2C9 (Homo sapiens) (UniProt P11712). The assay can be described thus: Cytochrome P450 family 2 subfamily C member 9 (CYP2C9) small molecule antagonists: luciferase biochemical (cell-free) qHTS assay (AID 1645842; active = well fitted curve in the direction sought with a large enough effect in the repeat runs; an effect the other way counts as inactive or inconclusive; also: nearly all actives have a fitted effect of over 55% in size). The conditions noted are these: P450-Glo CYP2C9 enzyme assay, luciferin luminescence; series mostly up to 57.4 µM. In a few lines:
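P450-Glo CYP2C9 system: proluciferin substrate with enzyme in mix containing 0.4% BSA, 10 min at room temperature, then NADPH regeneration solution added and incubated 1 h at 37C. Detection reagent stopped reaction; luminescence read after 20 min as RLU.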

A short description of assay [14]: A High-Content qHTS Against Drug Library for the Identification of Small Molecules that Inhibit DYT1 Early Onset Primary Dystonia-Associated Cell Pathology (AID 1645839; calls by dose curve). The conditions noted are these: HEK293 Flp-In EGFP-delE TorsinA, punctate imaging, 48 h; series mostly up to 46.1 µM. In a few lines: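 Induced EGFP-delE TorsinA cells are imaged after 48 h of compound treatment. Punctate fusion-protein distribution gives the %pathology value, while nuclei counts flag toxicity. Wild-type EGFP-hTOR1A cells define the normal pattern.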

The structures appear in SMILES notation. Inconclusive results are not listed. Values without a mark were called inactive. The source made the active and inactive calls. Unless noted, calls follow the shape of the dose curve; as a rule, active = well fitted curve in the direction sought with a large enough effect; inconclusive = small, poorly fitted or top-dose-only effect, or another doubt; inactive = no such curve, though single readings can be large; an effect the other way counts as inactive or inconclusive.

Papain (Carica papaya), sequence (P00784 whole entry, looked up, the tested form may be a part): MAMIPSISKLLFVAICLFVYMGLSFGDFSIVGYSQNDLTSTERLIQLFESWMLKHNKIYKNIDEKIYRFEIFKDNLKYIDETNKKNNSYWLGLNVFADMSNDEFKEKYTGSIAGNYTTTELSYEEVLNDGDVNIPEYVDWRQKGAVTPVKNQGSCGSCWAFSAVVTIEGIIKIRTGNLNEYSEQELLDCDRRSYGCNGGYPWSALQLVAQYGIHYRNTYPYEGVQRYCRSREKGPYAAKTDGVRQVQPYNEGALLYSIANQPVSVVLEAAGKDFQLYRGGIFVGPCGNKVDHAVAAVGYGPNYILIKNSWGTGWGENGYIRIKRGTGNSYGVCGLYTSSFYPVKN
Cytochrome P450 2C9 (Homo sapiens), sequence (P11712 whole entry, looked up): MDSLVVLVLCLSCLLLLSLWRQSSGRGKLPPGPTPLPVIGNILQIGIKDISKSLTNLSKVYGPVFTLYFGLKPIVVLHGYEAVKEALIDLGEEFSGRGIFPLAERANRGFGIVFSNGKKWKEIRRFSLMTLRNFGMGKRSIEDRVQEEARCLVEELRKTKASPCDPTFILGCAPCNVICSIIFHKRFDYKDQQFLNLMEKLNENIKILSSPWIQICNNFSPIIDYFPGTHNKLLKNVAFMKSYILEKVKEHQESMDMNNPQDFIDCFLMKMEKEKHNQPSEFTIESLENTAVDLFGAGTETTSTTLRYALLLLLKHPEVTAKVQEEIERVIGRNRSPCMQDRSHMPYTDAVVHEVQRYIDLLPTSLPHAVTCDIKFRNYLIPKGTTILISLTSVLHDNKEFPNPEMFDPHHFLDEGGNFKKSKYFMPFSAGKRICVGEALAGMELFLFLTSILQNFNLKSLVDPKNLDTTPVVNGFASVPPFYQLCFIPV
Calcium and integrin-binding protein 1 (Homo sapiens), sequence (Q99828 whole entry, looked up): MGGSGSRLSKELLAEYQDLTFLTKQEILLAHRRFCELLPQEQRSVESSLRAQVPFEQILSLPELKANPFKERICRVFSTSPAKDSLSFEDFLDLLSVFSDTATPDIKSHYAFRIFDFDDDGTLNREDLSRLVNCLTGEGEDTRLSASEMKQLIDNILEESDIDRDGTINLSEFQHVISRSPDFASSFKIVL
Cytochrome P450 3A4 (Homo sapiens), sequence (P08684 whole entry, looked up): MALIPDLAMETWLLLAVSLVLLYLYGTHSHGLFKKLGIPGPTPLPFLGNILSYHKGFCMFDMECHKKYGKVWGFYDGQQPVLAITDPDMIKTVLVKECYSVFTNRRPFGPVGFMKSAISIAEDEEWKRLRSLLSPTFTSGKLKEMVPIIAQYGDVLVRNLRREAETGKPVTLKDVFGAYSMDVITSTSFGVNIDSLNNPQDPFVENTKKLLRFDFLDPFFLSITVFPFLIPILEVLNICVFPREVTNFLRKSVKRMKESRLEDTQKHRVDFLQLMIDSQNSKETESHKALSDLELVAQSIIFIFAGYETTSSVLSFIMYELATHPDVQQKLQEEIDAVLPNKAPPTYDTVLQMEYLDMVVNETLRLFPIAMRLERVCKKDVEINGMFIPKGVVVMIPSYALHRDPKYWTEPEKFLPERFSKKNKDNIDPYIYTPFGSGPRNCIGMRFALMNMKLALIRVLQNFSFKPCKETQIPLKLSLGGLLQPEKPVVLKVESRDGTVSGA

As for `OCCN1CCN(CC/C=C2/c3ccccc3Sc3ccc(C(F)(F)F)cc32)CC1`, the result in [1], in assay [10] and in assay [11] was inactive. Moreover, the Potency result (in assay [2]; in [3]; with Papain (Carica papaya); in [7]; in [8]; in [9]) was “inactive” in each case. Besides, the Potency in assay [4] was 6.92 µM (active); in [5], 15 µM (active); in [6] it was 10.6 µM (active).
With `Nc1ncn([C@@H]2O[C@H](CO)[C@@H](O)[C@H]2O)c(=O)n1`, the result in assay [1] and in [12] was inactive. In addition, the Potency entry (in [2]; in assay [3]; in [4]; in assay [13]; with Papain (Carica papaya)) was “inactive” throughout. In addition, the values for the Potency in assay [5] and in [6] were 10.5 µM (active) and 9.34 µM (active), respectively.
Regarding `CCN1CCC[C@H]1CNC(=O)c1c(O)c(Cl)cc(Cl)c1OC`, in [1], the outcome was inactive. The Potency entry (in assay [2]; in [3]; in [14]; in assay [13]; in the assay with Papain (Carica papaya); in [5]) was “inactive” each time. For the same compound, the Potency entry in assay [6] is “inactive”.
`CCN(CC)CCNC(=O)c1cc(S(C)(=O)=O)ccc1OC`: the result in assay [1] was inactive. Also, the Potency result (in assay [2]; in assay [3]; in assay [14]; in assay [13]; with Papain (Carica papaya); in assay [5]) was “inactive” in each case.
Regarding `COc1ccc(CCN(C)CCCC(C#N)(c2cc(OC)c(OC)c(OC)c2)C(C)C)cc1OC` (stereo not given), the outcome in assay [1] was inactive. Moreover, the Potency result (in assay [2]; in [3]; in [14]; with Papain (Carica papaya)) was “inactive” throughout. For the same compound, in [6], the Potency is 15 µM (active).
As for `O=C(O)CP(=O)(O)O`, in assay [1], the result was inactive. Besides, the Potency entry (in assay [2]; in [14]; in [4]; in [13]; in the assay with Papain (Carica papaya); in assay [5]) was “inactive” each time.
Turning to `Nc1nc(N)c2nc(-c3ccccc3)c(N)nc2n1`, the outcome in assay [1] was inactive. Also, the Potency result in assay [2], in [3] and in assay [14] was “inactive” throughout. For the same compound, the Potency with Papain (Carica papaya) was 1.12 µM (active); in [5] it was 7.5 µM (active).
With `CN(C)CCN(Cc1cccs1)c1ccccn1`, the outcome in assay [1] was inactive. Besides, the Potency entry (in assay [2]; in assay [3]; in [14]; in assay [13]; with Papain (Carica papaya); in [5]) was “inactive” each time. Also, the Potency entry in assay [6] is “inactive”.
In the case of `CCN(CC)CC(=O)Nc1c(C)cccc1C`, in assay [1], the result was inactive. For the same compound, the Potency entry (in assay [2]; in assay [3]; in assay [14]; with Papain (Carica papaya); in assay [5]) was “inactive” each time.
Regarding `CC(C)NCC(O)c1cc(O)cc(O)c1` (stereo not given), in assay [1], the result was inactive. Further, the Potency result (in assay [3]; in assay [14]; in assay [13]; with Papain (Carica papaya); in assay [5]) was “inactive” each time.
